Source: PubChem BioAssay AID1159580 (chemical genetic matrix, 2015)
Among all 5,500 compounds or so, about 2,000 (36%) were called active. Inconclusive results (about 18%) are left out. No stated cut-off is given here; in the data, active means normalized growth mostly below about 0.91 (no sharp cut-off); inconclusive means no clear call, values can overlap the other calls; inactive means mostly above about 0.92. This is one part of the list.

Assay: chemical genetic growth profiling, strain panel (AID 1159580);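 further: tested at 20 µM; growth read once vehicle control cultures reached saturation at 30 °C; 1 = growth at the plate median or of vehicle wells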
Settings: S. cerevisiae deletion strains, growth OD

Measured: normalized growth

CN1CCc2cc3c(cc2[C@H]1C1OC(=O)c2c1ccc1c2OCO1)OCO3 (stereo partly specified)
inactive: locus YAL021C, strain ccr4, stronger effect = lower value 1.01 | locus YAL026C, strain drs2, stronger effect = lower value 0.989 | locus YAL030W, strain snc1, stronger effect = lower value 0.982 | locus YBL061C, strain skt5, stronger effect = lower value 0.982 | locus YBR009C, strain hhf1, stronger effect = lower value 0.989 | locus YBR023C, strain chs3, stronger effect = lower value 0.972 | locus YBR171W, strain sec66, stronger effect = lower value 0.997 | locus YBR231C, strain swc5, stronger effect = lower value 0.993 | locus YBR279W, strain paf1, stronger effect = lower value 0.993 | locus YCL011C, strain gbp2, stronger effect = lower value 0.985 | locus YCL016C, strain dcc1, stronger effect = lower value 0.981 | locus YCL061C, strain MRC1, stronger effect = lower value 0.993 | locus YCL069W, strain vba3, stronger effect = lower value 0.986 | locus YCR088W, strain abp1, stronger effect = lower value 0.98 | locus YDL005C, strain med2, stronger effect = lower value 0.988 | locus YDL040C, strain nat1, stronger effect = lower value 0.99 | locus YDR001C, strain nth1, stronger effect = lower value 0.986 | locus YDR069C, strain doa4, stronger effect = lower value 0.974 | locus YDR137W, strain rgp1, stronger effect = lower value 0.971 | locus YDR159W, strain sac3, stronger effect = lower value 0.976 | locus YDR195W, strain ref2 0.957 | locus YDR297W, strain sur2, stronger effect = lower value 0.987 | locus YDR334W, strain swr1, stronger effect = lower value 0.981 | locus YDR335W, strain msn5, stronger effect = lower value 0.996 | locus YDR392W, strain spt3, stronger effect = lower value 0.905 | locus YEL003W, strain gim4, stronger effect = lower value 0.991 | locus YEL037C, strain rad23, stronger effect = lower value 0.971 | locus YEL061C, strain CIN8 (second series), stronger effect = lower value 0.973 | locus YER015W, strain faa2, stronger effect = lower value 0.982 | locus YER016W, strain bim1, stronger effect = lower value 0.989 | locus YER111C, strain swi4, stronger effect = lower value 0.991 | locus YER155C, strain BEM2 (second series), stronger effect = lower value 0.968 | locus YFR010W, strain ubp6, stronger effect = lower value 0.977 | locus YGL167C, strain pmr1, stronger effect = lower value 0.98 | locus YGL173C, strain kem1, stronger effect = lower value 0.988 | locus YGL227W, strain vid30, stronger effect = lower value 0.976 | locus YGL240W, strain doc1, stronger effect = lower value 0.983 | locus YGL253W, strain hxk2, stronger effect = lower value 0.987 | locus YHR013C, strain ard1, stronger effect = lower value 0.959 | locus YHR027C, strain rpn1, stronger effect = lower value 0.993 | locus YHR030C, strain SLT2, stronger effect = lower value 0.985 | locus YHR079C, strain IRE1, stronger effect = lower value 0.989 | locus YHR142W, strain chs7, stronger effect = lower value 1.01 | locus YJL092W, strain hpr5, stronger effect = lower value 0.991 | locus YJL095W, strain BCK1 (second series), stronger effect = lower value 0.988 | locus YJL095W, strain BCK1, stronger effect = lower value 0.987 | locus YJL115W, strain asf1, stronger effect = lower value 0.983 | locus YJL129C, strain trk1, stronger effect = lower value 0.975 | locus YJL154C, strain vps35, stronger effect = lower value 0.985 | locus YJL164C, strain tpk1, stronger effect = lower value 1.01 | locus YJL166W, strain qcr8, stronger effect = lower value 0.999 | locus YJL187C, strain SWE1, stronger effect = lower value 0.986 | locus YJR066W, strain TOR1, stronger effect = lower value 0.93 | locus YKL160W, strain elf1, stronger effect = lower value 1.01 | locus YKR026C, strain gcn3, stronger effect = lower value 0.979 | locus YKR091W, strain srl3, stronger effect = lower value 0.99 | locus YLL001W, strain dnm1, stronger effect = lower value 0.987 | locus YLL026W, stronger effect = lower value 0.983 | locus YLL041C, strain sdh2, stronger effect = lower value 0.994 | locus YLR027C, strain aat2, stronger effect = lower value 0.976 | locus YLR113W, strain HOG1, stronger effect = lower value 0.987 | locus YLR221C, strain rsa3, stronger effect = lower value 0.989 | locus YLR258W, strain gsy2, stronger effect = lower value 0.988 | locus YLR262C, strain YPT6 (second series), stronger effect = lower value 0.97 | locus YLR320W, strain mms22, stronger effect = lower value 0.993 | locus YLR342W, strain FKS1, stronger effect = lower value 0.983 | locus YLR357W, strain rsc2, stronger effect = lower value 0.997 | locus YLR370C, strain arc18, stronger effect = lower value 0.983 | locus YLR384C, strain iki3, stronger effect = lower value 0.976 | locus YML120C, strain ndi1, stronger effect = lower value 0.981 | locus YMR058W, strain fet3, stronger effect = lower value 0.969 | locus YMR125W, strain sto1, stronger effect = lower value 0.973 | locus YMR129W, stronger effect = lower value 0.995 | locus YMR205C, strain PFK2, stronger effect = lower value 0.98 | locus YMR231W, strain pep5, stronger effect = lower value 0.987 | locus YNL071W, strain lat1, stronger effect = lower value 0.989 | locus YNL183C, strain NPR1, stronger effect = lower value 0.94 | locus YNL209W, strain ssb2, stronger effect = lower value 0.985 | locus YNL248C, strain rpa49, stronger effect = lower value 0.993 | locus YNL322C, strain KRE1 (second series), stronger effect = lower value 0.987 | locus YNR049C, strain mso1, stronger effect = lower value 0.99 | locus YOR001W, strain rrp6, stronger effect = lower value 1.01 | locus YOR070C, strain gyp1, stronger effect = lower value 0.973 | locus YOR080W, strain dia2, stronger effect = lower value 0.994 | locus YOR083W, strain WHI5, stronger effect = lower value 1.01 | locus YOR106W, strain vam3, stronger effect = lower value 0.99 | locus YOR231W, strain MKK1, stronger effect = lower value 0.977 | locus YOR265W, strain rbl2, stronger effect = lower value 0.99 | locus YOR270C, strain vph1, stronger effect = lower value 0.947 | locus YOR290C, strain snf2, stronger effect = lower value 0.974 | locus YPL051W, strain arl3, stronger effect = lower value 1 | locus YPL078C, strain atp4, stronger effect = lower value 1.01 | locus YPL106C, strain sse1, stronger effect = lower value 0.967 | locus YPL240C, strain hsp82, stronger effect = lower value 0.996 | locus YPL256C, strain CLN2, stronger effect = lower value 0.968

Cc1c(C(=O)c2cccc3ccccc23)c2cccc3c2n1[C@H](CN1CCOCC1)CO3
inactive: locus YAL013W, strain DEP1, stronger effect = lower value 0.978 | locus YAL040C, strain CLN3, stronger effect = lower value 1.01 | locus YCL061C, strain MRC1 (second series), stronger effect = lower value 0.986 | locus YDR363W, strain ESC2, stronger effect = lower value 0.973 | locus YER002W, strain NOP16, stronger effect = lower value 0.998 | locus YMR307W, strain GAS1, stronger effect = lower value 1.01 | locus YNL153C, strain GIM3, stronger effect = lower value 0.983 | locus YNL175C, strain NOP13, stronger effect = lower value 0.992 | locus YNL197C, strain WHI3, stronger effect = lower value 0.988 | locus YNL224C, strain SQS1, stronger effect = lower value 1.02 | locus YOR083W, strain WHI5 (second series), stronger effect = lower value 1.02
